Source: PubChem (National Center for Advancing Translational Sciences (NCATS))
D2 PAM-1: human D2 receptor positive allosteric modulation. P14416. DiscoveRx D2 beta-arrestin cells, luminescence, 90 min; 100% = 57 uM dopamine signal. potentiation, % (concentration not given with the values). 360,000 tested, 0.23% active. AID 624464; in the data active = potentiation above about 50%
Target sequence (P14416 whole entry, looked up): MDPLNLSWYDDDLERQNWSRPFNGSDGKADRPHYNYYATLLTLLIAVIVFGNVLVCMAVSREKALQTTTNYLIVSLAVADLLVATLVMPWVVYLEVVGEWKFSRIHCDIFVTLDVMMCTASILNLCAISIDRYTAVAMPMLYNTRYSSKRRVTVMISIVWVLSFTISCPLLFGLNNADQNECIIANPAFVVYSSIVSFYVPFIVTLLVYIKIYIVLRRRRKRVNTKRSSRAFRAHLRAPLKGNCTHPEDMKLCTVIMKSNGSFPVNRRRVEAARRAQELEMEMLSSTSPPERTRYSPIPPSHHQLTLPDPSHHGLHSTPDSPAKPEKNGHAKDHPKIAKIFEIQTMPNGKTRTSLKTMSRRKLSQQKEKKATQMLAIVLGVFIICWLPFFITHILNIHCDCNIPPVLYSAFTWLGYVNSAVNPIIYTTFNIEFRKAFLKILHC
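PathHunter beta-arrestin assay in DiscoveRx D2 cells. Compounds were added with an EC20 of dopamine (50 nM final) for 90 min at 37 deg C. Luminescence was read 1 h after detection reagent, with 57 uM dopamine as the EC100 control.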
D2 PAM-2: positively modulates the human D2 dopamine receptor allosterically; HEK293 T-REx D2, calcium flux, EC20 dopamine potentiation; potentiation, % at 10 µM; 340,000 tested, 0.34% active; AID 485347; P14416;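 active = potentiation over 3 SD above the plate norm, cut at about 30% in these data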; note: 0% is about no effect
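Potentiation of an EC20 dopamine calcium response is measured in a force-coupled, tetracycline-inducible Hek293 Trex D2 line. Compound-only kinetic reads over 180 s flag agonists before dopamine addition.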
D2 ag-1: activates the human D2 dopamine receptor. DiscoveRx PathHunter D2 beta-arrestin, luminescence, 90 min; 100% = 57 uM dopamine signal. 360,000 tested, 0.084% active. P14416. activation, % (test concentration not listed); in the data active = activation above about 40%
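DiscoveRx PathHunter D2 beta-arrestin cells (2,100/well) attached overnight, then compound-stimulated 90 min at 37 C in HBSS/10 mM HEPES/0.1% Tween-20 buffer; beta-galactosidase complementation read by luminescence after 1 h at ambient temperature. Dopamine 57 uM final (EC100) as control.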
D2 antagonist: antagonizes the human D2 dopamine receptor; P14416; HEK293 TREx D2 cells, calcium flux, dopamine EC80; inhibition, % at 10 µM; 340,000 tested, 2% active; in the data active = inhibition above about 30%; inactive = below that, where a call was filed; note: 0% is about no effect
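Antagonism is scored as inhibition of an EC80 dopamine-evoked calcium signal in a force-coupled, tetracycline-inducible HEK293 T-REx D2 line, with compound present 180 s before agonist.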
D2 ag-2: activates the human D2 dopamine receptor. HEK293 T-REx D2 cells, calcium flux agonist mode. activation, % at 2 µM. 340,000 tested, 0.53% active. AID 485358. P14416;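 active = activation over 3 SD above normal in the single-dose calcium agonist read, cut at about 30% in these data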; note: 0% is about no effect
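Tetracycline-induced HEK293 T-REx cells with force-coupled D2 receptor, plated overnight at 30 C, loaded with no-wash calcium dye. After a 10 s baseline, compound was pin-added and calcium flux read kinetically for 180 s; calcium rises flagged agonists.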
Active calls of the source: *. A selection: hits, their analogues and other compounds. The true share with any hit is near 2.4%.

Screening CCC(C)(C)NC(=O)CN(C(=O)CCC(=O)Nc1nccs1)c1ccc2c(c1)OCCO2 returned D2 PAM-1 -6, D2 PAM-2 31*, D2 ag-1 -2, D2 antagonist 1 and D2 ag-2 -2.
For COc1ccccc1N1CCN(CCCOc2ccc(F)cc2)CC1 the results were D2 PAM-1 -39, D2 PAM-2 -23, D2 ag-1 2, D2 antagonist 89* and D2 ag-2 -1.
`CCn1c(C(=O)Nc2cc(C)cc(C)c2)cc2sc(Cl)cc21` gave D2 ag-2 -1.
COc1ccc(-n2nc(C(=O)N3CCC(C)CC3)c3c4ccccc4n(C)c3c2=O)cc1Cl was read as D2 PAM-2 24 and D2 ag-2 0.
O=C(c1cncc(Br)c1)N1CCN(c2ccc(N3CCOCC3)nn2)CC1 was read as D2 PAM-1 -5, D2 PAM-2 -2, D2 ag-1 -3, D2 antagonist 18 and D2 ag-2 0.
For Cc1csc(SCC(=O)Nc2ccc(C)c(F)c2)n1 the results were D2 PAM-1 -17, D2 PAM-2 -23, D2 ag-1 -3, D2 antagonist 37* and D2 ag-2 -1.
Screening O=C(COC(=O)c1ccc(S(=O)(=O)NCc2ccco2)cc1)NCc1ccc(F)cc1 returned D2 PAM-1 -1, D2 PAM-2 64*, D2 ag-1 4, D2 antagonist -11 and D2 ag-2 0.
For COc1ccc(N(CC(=O)Nc2ccc3c(c2)OCO3)S(=O)(=O)c2ccc(C)cc2)cc1OC the results were D2 PAM-1 -12, D2 PAM-2 -28, D2 ag-1 -1, D2 antagonist 54* and D2 ag-2 1.
Screening CC(=O)Nc1ccc(C(=O)OCC(=O)c2cccc([N+](=O)[O-])c2)cc1 returned D2 PAM-1 -7, D2 PAM-2 6, D2 ag-1 1, D2 antagonist 17 and D2 ag-2 0.
Screening O=C(c1cc(S(=O)(=O)N2CCOCC2)ccc1Cl)N1CCN(c2ccccn2)CC1 returned D2 PAM-1 1, D2 PAM-2 -7, D2 ag-1 3, D2 antagonist -3 and D2 ag-2 0.
`CCOC(=O)C1CCN(C(=O)COC(=O)c2ccc([N+](=O)[O-])o2)CC1` gave D2 PAM-1 1, D2 PAM-2 -6, D2 ag-1 inconclusive, D2 antagonist 7 and D2 ag-2 0.
Screening Cc1[nH]c2ccc(F)cc2c1CCN(Cc1cccnc1)C(=S)Nc1ccccc1 returned D2 PAM-1 -9, D2 PAM-2 -8, D2 ag-1 -5, D2 antagonist 11 and D2 ag-2 0.
For CCCCNC(=O)NCC(=O)Nc1ccc(F)c(F)c1 the results were D2 PAM-1 -4, D2 PAM-2 -4, D2 ag-1 0, D2 antagonist 40* and D2 ag-2 0.
For COc1ccccc1N1CCN(CCOc2c(OC)cccc2OC)CC1 the results were D2 PAM-1 -36, D2 PAM-2 -21, D2 ag-1 -4, D2 antagonist 98* and D2 ag-2 0.
Cc1cc(=O)oc2c3c(cc(OCC(=O)N[C@@H](Cc4ccccc4)C(=O)O)c12)OC(C)(C)CC3 was read as D2 PAM-1 27, D2 PAM-2 -3, D2 ag-1 6, D2 antagonist -3 and D2 ag-2 1.
N/C(Cc1ccc([N+](=O)[O-])cc1)=N\OC(=O)c1ccccc1F was read as D2 PAM-1 153*, D2 PAM-2 10, D2 ag-1 inconclusive, D2 antagonist -9 and D2 ag-2 1.
O=C(NCc1ccccc1Cl)C(=O)NCC(c1cccs1)S(=O)(=O)c1ccccc1 (stereo unspecified) was read as D2 PAM-2 21 and D2 ag-2 1.
`Cc1ccc(C2CC(C(F)(F)F)n3ncc(C(=O)NCc4ccco4)c3N2)cc1` (stereo unspecified) gave D2 PAM-1 -9, D2 PAM-2 4, D2 ag-1 -3, D2 antagonist 37* and D2 ag-2 0.
Screening COc1cccc(NC(=O)Cn2c(CCC(=O)O)ccc2-c2ccccc2)c1 returned D2 PAM-1 -6, D2 PAM-2 34*, D2 ag-1 -4, D2 antagonist 4 and D2 ag-2 1.
`Cc1nc(C)c(-c2ccc(SCC(=O)Nc3ccc(Br)cc3)nn2)s1` gave D2 PAM-2 9 and D2 ag-2 -1.
Screening COc1ccc(C(=O)Nc2nc(C)c(C(C)=O)s2)cc1S(=O)(=O)N1CCOCC1 returned D2 PAM-1 -2, D2 PAM-2 -11, D2 ag-1 -2, D2 antagonist 30* and D2 ag-2 1.
Screening CCOC(=O)C1(Cc2ccccc2C(F)(F)F)CCN(C2CCC2)CC1 returned D2 PAM-1 -31, D2 PAM-2 -18, D2 ag-1 -5, D2 antagonist 32* and D2 ag-2 -2.
CCC1CCC(N2CCN(c3ccccc3F)CC2)CC1 (stereo unspecified) was read as D2 PAM-1 1, D2 PAM-2 -24, D2 ag-1 5, D2 antagonist 37* and D2 ag-2 18.
`CC(C)CNC(=O)Nc1cc(C(=O)NCc2ccc(C(C)C)cc2)ccc1N1CCCC1` gave D2 PAM-2 -1 and D2 ag-2 1.
`COc1ccc(O)c(CNn2c(-c3ccc(Br)cc3)nc3ccccc3c2=O)c1` gave D2 PAM-1 8, D2 PAM-2 3, D2 ag-1 -3, D2 antagonist 50* and D2 ag-2 -2.
For Cc1cc(C)c(C(=O)c2ccc(C(=O)NC(C)(C)C)cc2)c(C)c1 the results were D2 PAM-1 -2, D2 PAM-2 0, D2 ag-1 -1, D2 antagonist 40* and D2 ag-2 0.
CCOc1ccc(CN2CCN(Cc3cccc4c3OCO4)CC2CCO)cc1 (stereo unspecified) was read as D2 PAM-1 -4, D2 PAM-2 -29, D2 ag-1 -5, D2 antagonist -28 and D2 ag-2 1.
`CC(C)Cc1ccc(C(C)C(=O)Nc2ccc(O)cc2)cc1` (stereo unspecified) gave D2 PAM-1 3, D2 PAM-2 -8, D2 ag-1 5, D2 antagonist 39* and D2 ag-2 19.
Screening COc1ccccc1N1CCN(CCCNc2c(C)c(=O)n(C)c(=O)n2C)CC1 returned D2 PAM-1 -24 and D2 ag-1 11.
`O=C(CNCc1ccco1)Nc1ccc(Oc2ccccc2)cc1` gave D2 PAM-1 -12, D2 PAM-2 2, D2 ag-1 0, D2 antagonist -7 and D2 ag-2 -1.
